Type in all cases: functional
The test system of test [1] is Plasmodium falciparum. Nature of the test: GSK_TCMDC: Inhibition of Plasmodium falciparum 3D7 in whole red blood cells, using parasite LDH activity as an index of growth. Test compounds present at 2uM.
Test [2] concerns Plasmodium falciparum. Nature of the test: GSK_TCMDC: Inhibition of Plasmodium falciparum Dd2 in whole red blood cells, using parasite LDH activity as an index of growth. Test compounds present at 2uM.
In a further test the test system is HepG2. The test can be described thus: GSK_TCMDC: Percent inhibition of human HepG2 cell line. Test compounds present at 10uM.

For the compound `Cc1cc(C)c(NC(=O)N[C@H]2CCN(CCCCCNC(=O)/C=C/c3ccc(Cl)c(Cl)c3)C2)c(C)c1`, the Inhibition in the test on Plasmodium falciparum [1] is 91%; with Plasmodium falciparum [2], 3%; in the test on HepG2, 12%.
With `FC(F)(F)c1ccc2[nH]c(-c3cccc(-c4ccc(CNCCc5ccncc5)cc4)c3)nc2c1.O=C(O)C(F)(F)F`, the Inhibition in the test with Plasmodium falciparum [1] is given as 99%; in the test on Plasmodium falciparum [2] it was 100%; in the test with HepG2 it was 23%.
Taken in the same sequence, the figures for `CNC(=O)C1Cc2c([nH]c3ccc(Cl)cc23)C2(CCN(CCc3ccccc3)CC2)N1` (configuration not stated) were 98%, 16% and 2%.
The corresponding values for `Cc1csc2nc(-c3ccccn3)nc(Nc3ccncn3)c12.O=C(O)C(F)(F)F` are 97%, 85% and 47%.
The corresponding values for `FC(F)(F)c1ccc2[nH]ccc(=NN=Cc3cccnc3)c2c1` are 100%, 40% and 0%.
In the case of `c1ccc(C2=NN=C(c3ccccn3)C3C4CC(C23)C2C3CC(c5ccccc53)C42)nc1` (configuration not stated), the Inhibition with Plasmodium falciparum [1] stood at 98%; with Plasmodium falciparum [2], 77%; in the test with HepG2 it was 39%.
For the compound `C=CCOc1ccc2ccccc2c1CNCCCCCCNCc1c(OCC=C)ccc2ccccc12.CS(=O)(=O)O`, the Inhibition worked out at 100% in the test with Plasmodium falciparum [1], 98% in the test with Plasmodium falciparum [2] and 99% in the test with HepG2.
For `CCc1ccccc1-c1csc(C(=O)NCC2CCN(Cc3ccc(C(C)(C)C)cc3)C2)c1.O=C(O)C(F)(F)F` (configuration not stated), the Inhibition with Plasmodium falciparum [1] came out at 90%; with Plasmodium falciparum [2], 15%; in the test on HepG2 it was 25%.
For the compound `COc1cc(-c2nnc(SCC(=O)Nc3cc(C)on3)n2C)cc(OC)c1O`, the results for the Inhibition in the test with Plasmodium falciparum [1], in the test on Plasmodium falciparum [2] and in the test on HepG2 were 89%, 2% and 2%, respectively.
Turning to `O=C(NCCCCN1CCC(c2c[nH]c3ccc(-c4ccccc4)cc23)CC1)c1ccc(-c2ccccc2)cc1.O=C(O)C(=O)O`, the results for the Inhibition in the test with Plasmodium falciparum [1], in the test with Plasmodium falciparum [2] and with HepG2 were 97%, 40% and 48%, respectively.
Taken in the same sequence, the figures for `Nc1nc(N)c2cc(Sc3ccc4ccccc4c3)ccc2n1` were 95%, 92% and 66%.
The corresponding values for `COc1ccc2nccc(N(C)CC3(O)CCN(CCc4ccc5c(c4)OCCO5)CC3)c2n1.Cl` are 100%, 96% and 15%.
Taken in the same sequence, the figures for `O=C(NCCN1CCOCC1)c1ccc(N2CCC(Oc3ccc4ccccc4c3)CC2)nc1` were 92%, 30% and 1%.
Consider `Cc1cc(C(=O)CN2C(=O)NC(C)(c3cccc4ccccc34)C2=O)c(C)n1Cc1ccco1` (configuration not stated), for which the Inhibition in the test with Plasmodium falciparum [1] is recorded as 90%; in the test on Plasmodium falciparum [2] it was 23%; in the test on HepG2, 0%.
Taken in the same sequence, the figures for `CCCCCCNc1cc(C)nc(NC(=N)Nc2cccc(C(F)(F)F)c2)n1` were 100%, 100% and 44%.
Regarding `O=C(c1ccc([N+](=O)[O-])o1)N1CCC(c2cn(Cc3cccc(F)c3)c3ccccc23)CC1`, the Inhibition in the test on Plasmodium falciparum [1] came to 97%; with Plasmodium falciparum [2], 95%; in the test on HepG2 it was 1%.
For the compound `N#CC(c1cccc(Cl)c1)c1ccc2c(C(F)(F)F)cc(C(F)(F)F)nc2n1` (configuration not stated), the Inhibition was determined as 96% in the test with Plasmodium falciparum [1], 97% in the test with Plasmodium falciparum [2] and 52% in the test on HepG2.
Taken in the same sequence, the figures for `Fc1cc(Cl)ccc1Nc1ccnc2cc(-c3ccc(CN4CCSCC4)o3)ccc12` were 100%, 99% and 17%.
Taken in the same sequence, the figures for `O=C(O)C(F)(F)F.c1ccc2c(c1)CN(CC1CCOCC1)CC1(CCN(Cc3c[nH]c4cnccc34)CC1)O2` were 99%, 7% and 21%.
For the compound `O=C(O)C(F)(F)F.O=S(=O)(NCCN1CCCC1)c1cccc(-c2ccc(CNCc3ccsc3)cc2)c1`, the Inhibition is 100% with Plasmodium falciparum [1], 31% in the test with Plasmodium falciparum [2] and 33% with HepG2.
The corresponding values for `O=C(Nc1ccc(-c2ccccc2)cc1)Nc1cccc(Cn2nc(Cl)c(N3CCNCC3)cc2=O)c1.O=C(O)C(F)(F)F` are 100%, 79% and 15%.
The corresponding values for `Cl.O=C(Nc1cc(Cl)cc(Cl)c1)c1cnn(-c2ccc(F)cc2)c1C1CCNCC1` are 90%, 0% and 13%.
`COc1cc(C)nc2ccc(NC(=O)c3cc(C(F)(F)F)cc(C(F)(F)F)c3)cc12.Cl`: the Inhibition with Plasmodium falciparum [1] turned out to be 100%; in the test on Plasmodium falciparum [2], 99%; with HepG2, 16%.
Taken in the same sequence, the figures for `O=C(/C=C/c1ccc(Cl)c(Cl)c1)NCCCCCN1CCC(NC(=O)c2ccc(F)c(F)c2)CC1` were 99%, 20% and 36%.
With `CCCCCC(C)C(C)c1cc(O)c2c(c1)OC(C)(C)CC2(O)c1ccnn1C` (configuration not stated), the Inhibition is on record as 98% with Plasmodium falciparum [1], 95% in the test on Plasmodium falciparum [2] and 20% with HepG2.
Turning to `COc1cccc(C(=O)NC(c2ccc(Cl)cc2Cl)c2cc(Cl)c3cccnc3c2O)c1` (configuration not stated), the Inhibition worked out at 100% in the test with Plasmodium falciparum [1], 76% in the test with Plasmodium falciparum [2] and 37% with HepG2.
`CC(C)C(C(=O)Nc1ccc(S(=O)(=O)N(C)C)cc1)c1ccc(Cl)cc1` (configuration not stated): the Inhibition turned out to be 100% in the test with Plasmodium falciparum [1], 98% in the test with Plasmodium falciparum [2] and 27% in the test on HepG2.
Taken in the same sequence, the figures for `O=C(O)C(F)(F)F.O=S(=O)(NCCN1CCCC1)c1ccc(-c2ccc(CNCc3ccc(F)cc3)cc2)cc1` were 94%, 44% and 42%.
The corresponding values for `COc1cc2nc(N3CCC(CNC(=O)c4ccc(C(C)=O)cc4)CC3)nc(N)c2cc1OC.O=C(O)C(F)(F)F` are 96%, 15% and 10%.

For orientation: Inhibition means the drop in the measured response relative to a control, in per cent. Low readings indicate a response near the control, high ones a response far below the control.

For the origin of these results see ChEMBL document CHEMBL1157539, “Thousands of chemical starting points for antimalarial lead identification” (Nature, 2010).
